From publication PMC7819943, “Rice protein-binding microarrays: a tool to detect cis-acting elements near promoter regions in rice”
In all, about 35,000 sequences were measured (“fluorescence intensity (a.u.)”: median about 10,000, highest 2% from about 52,000 on). The sample holds the highest values, similar sequences and a random draw of the others, so the mix is not that of the screen.

Each sequence was assayed against T1, OsWOX13 (Oryza sativa, UniProt Q5QMM3 1-267) (assay: protein-binding microarray (RPBM); PBS, 2% BSA, 51.3 ng/ul salmon testes DNA, 50 uM zinc acetate, 200 nM TF, 25 C, 1 h; high values mean tight binding). Settings: protein: recombinant; tags: N-terminal polyhistidine and DsRed monomer fusion (pET32a); label: CyDye5-dUTP incorporated in the synthesized complementary strand; 3' TTTTT single-stranded linker to array surface; dsDNA, one strand shown.
T1 sequence: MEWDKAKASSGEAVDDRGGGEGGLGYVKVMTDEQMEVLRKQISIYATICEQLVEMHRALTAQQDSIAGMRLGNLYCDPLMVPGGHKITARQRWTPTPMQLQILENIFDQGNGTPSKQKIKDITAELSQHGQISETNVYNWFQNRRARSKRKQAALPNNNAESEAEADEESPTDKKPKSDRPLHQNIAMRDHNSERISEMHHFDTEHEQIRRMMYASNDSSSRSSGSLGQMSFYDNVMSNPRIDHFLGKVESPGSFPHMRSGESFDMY
Method in brief: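 Binding signal is defined as the fluorescence intensity of each feature in arbitrary units, read on an Axon 4000B scanner. Transcription factors with N-terminal polyhistidine and DsRed fusions came from E. coli BL21-CodonPlus and were purified on Ni–NTA. They were incubated at 200 nM for 1 h at 25 °C on a custom Agilent array that had been made double-stranded with Cy5-dUTP, with 50 µM zinc acetate present, and the array was washed.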

Sequence	binding signal
TTAGCTATCACAGACACAATCACACAACGATGGTAAAACACGGAGTCACCTAGTGCAG	6740 fluorescence intensity (a.u.)
TTAATTTGTTGTGATTAACGTGGCATGCATGACACTAAAGCGGAGTCACCTAGTGCAG	26900 fluorescence intensity (a.u.)
TAAATTGAATGGTTTTGTAAGTTGAGGGACGTCATATATCCGGAGTCACCTAGTGCAG	21500 fluorescence intensity (a.u.)
TCTGACCTGTATACTAATTTATGACCATATACTTAATCAACGGAGTCACCTAGTGCAG	5380 fluorescence intensity (a.u.)
TTTACACTATAATTATATTCACTTATACATTGTAATTACACGGAGTCACCTAGTGCAG	13800 fluorescence intensity (a.u.)
TGGTGGTGGTGGTGGTAGGGTTAGGGGTAGGAGGGGTCTCCGGAGTCACCTAGTGCAG	8890 fluorescence intensity (a.u.)
TTAAATTGACTATAGTTGATTTGTAGCCTACAATTGGCAGCGGAGTCACCTAGTGCAG	64600 fluorescence intensity (a.u.)
GTGTAATTATACTATAATTGTACTGTAATTACATCTGTCACGGAGTCACCTAGTGCAG	56600 fluorescence intensity (a.u.)
ACCTTAAATTTGTAGTTGATTTTAGGGTTTTCTCATTGAACGGAGTCACCTAGTGCAG	27700 fluorescence intensity (a.u.)
CATAATTGAGTCTGATTGGCACAAACCTAGAGAACATGCCCGGAGTCACCTAGTGCAG	65500 fluorescence intensity (a.u.)
GAGATAAATGATCAACTAGTCCGTGAATTTGACACCGATGCGGAGTCACCTAGTGCAG	7110 fluorescence intensity (a.u.)
TCTAATTAATTTGTCATTAGCAAATGTTTATTGTAGCATCCGGAGTCACCTAGTGCAG	58400 fluorescence intensity (a.u.)
AAGTAATTTAGTCAACTCTAAAAGTAACTATGTGTGTGTGCGGAGTCACCTAGTGCAG	17300 fluorescence intensity (a.u.)
ATCTATCTATCTATCTATCTATCTATCTATCTATCTATCTCGGAGTCACCTAGTGCAG	20600 fluorescence intensity (a.u.)
AAATTTTAAATTTTAGTAAAATTTGTTCGGTCTTTCTCTCCGGAGTCACCTAGTGCAG	5920 fluorescence intensity (a.u.)
CTCATTAATCTTGCTCATTAATCTTGCAATTAATCCAGAACGGAGTCACCTAGTGCAG	4900 fluorescence intensity (a.u.)
ATGATTTACTATTAATCTAGTCTATTGCTGAGATATACATCGGAGTCACCTAGTGCAG	11000 fluorescence intensity (a.u.)
CAATTATCAATCAGTCTGAAATCTTGCATTTGCATTTGCACGGAGTCACCTAGTGCAG	22400 fluorescence intensity (a.u.)
ATGTAAATCAATTGTTTAGTGTTGGATCTATAAGCAACATCGGAGTCACCTAGTGCAG	4370 fluorescence intensity (a.u.)
GAATAATTATTACACAATGCTAATTAATTTCACAATATTGCGGAGTCACCTAGTGCAG	38800 fluorescence intensity (a.u.)
TAGATGAAATGGGTTGGGTTGATTTGGGTTGAAATATGATCGGAGTCACCTAGTGCAG	6400 fluorescence intensity (a.u.)

Sequence	binding signal
TAAATTGATCAAATTGCCATTTGGAGTGCAGTGACGGGCTCGGAGTCACCTAGTGCAG	54900 fluorescence intensity (a.u.)
CAATAAATTTGAATAGCAATTGGTATATGTCATATCTGGTCGGAGTCACCTAGTGCAG	14900 fluorescence intensity (a.u.)
TTATACATCCAAATTTGATTGTTGCGTGCTTATTTTGTTGCGGAGTCACCTAGTGCAG	13700 fluorescence intensity (a.u.)
CTAAATTGATTATACATGATTTAGAGTTAGTAGTTAGCTACGGAGTCACCTAGTGCAG	59600 fluorescence intensity (a.u.)
CTCAACATGAACTTCTTGATTACCTGTGACCCAGCCACGGCGGAGTCACCTAGTGCAG	3150 fluorescence intensity (a.u.)
ATATTTAATTATTATTTTAATAAAACTAATTTGGTAATGTCGGAGTCACCTAGTGCAG	25700 fluorescence intensity (a.u.)
ATTTGATTTAAAACCTCAGTTTTCGATTGAGAGAAAATATCGGAGTCACCTAGTGCAG	4350 fluorescence intensity (a.u.)
TATGATATGTCAAATCCTATAATTTCTTCGTCCCAAAATGCGGAGTCACCTAGTGCAG	3440 fluorescence intensity (a.u.)
TGCGTGATTGTTGGGATTATTTTATTAATTGATCCAATGGCGGAGTCACCTAGTGCAG	57200 fluorescence intensity (a.u.)
AGGGAATTTTATGATTTGCATTGGTGCTGAGGTCAAACCCCGGAGTCACCTAGTGCAG	7180 fluorescence intensity (a.u.)
ATTCCTAAAATTATATGAATTTATGAGAAATTACGTAATGCGGAGTCACCTAGTGCAG	4300 fluorescence intensity (a.u.)
TCAAACAAACCAATCAATCAATCAATCAGGGGATTCTTACCGGAGTCACCTAGTGCAG	42300 fluorescence intensity (a.u.)
CCGTCGCCTGATGGAGCAGAATCGTGAAACACGTTGTAAGCGGAGTCACCTAGTGCAG	57800 fluorescence intensity (a.u.)
GATACTAATTATAAATATTAAGTGTAGACTATTAATAAAACGGAGTCACCTAGTGCAG	6430 fluorescence intensity (a.u.)
CTAAACACGTTGATGGGCCTGAATGGAGGAAGCCCATCGACGGAGTCACCTAGTGCAG	3790 fluorescence intensity (a.u.)
TTCTCTAATTGGTAATTCATGATTAATCACTCCTACTTTACGGAGTCACCTAGTGCAG	48000 fluorescence intensity (a.u.)
AAAATTGATGTTCTCTTTGGTGCATTTCTTTCTTATTGTCCGGAGTCACCTAGTGCAG	26800 fluorescence intensity (a.u.)
CTGGATTGATTGGGAGTGTTGGGTTTCGGGCTAGATCTGGCGGAGTCACCTAGTGCAG	65200 fluorescence intensity (a.u.)
AATTGATTTATTTTGAAACAGAGAGAATACAGTTTATTTACGGAGTCACCTAGTGCAG	32400 fluorescence intensity (a.u.)
TCTAAATCATTTTAATCATGGTACAGATCTACTGATAATACGGAGTCACCTAGTGCAG	7740 fluorescence intensity (a.u.)
TTAATCACTGGTAATTATAGATTTATAGGTGATTAATCACCGGAGTCACCTAGTGCAG	17900 fluorescence intensity (a.u.)

Sequence	binding signal
CATCGAACATCATGAATTTGATTGGCTTCTACTTTCACGACGGAGTCACCTAGTGCAG	17100 fluorescence intensity (a.u.)
TGATTCAAATGATTGAAGCTTTCCAAAACCTATGAAATTCCGGAGTCACCTAGTGCAG	17700 fluorescence intensity (a.u.)
GATATGATATTGACACATGATATGTAATTATATATAGAGCCGGAGTCACCTAGTGCAG	11400 fluorescence intensity (a.u.)
ACGCCATGATTTGACAATGTGATGCTACAGTAAACATTTGCGGAGTCACCTAGTGCAG	23300 fluorescence intensity (a.u.)
TCTGATTGCTGTTAGTTGTTGATGAGATGGAGATGGAGATCGGAGTCACCTAGTGCAG	39900 fluorescence intensity (a.u.)
ATAAATTAGCACCCACCTCTGCCTTCCTACCTTCCCCTCCCGGAGTCACCTAGTGCAG	24900 fluorescence intensity (a.u.)
CCCAATTAAATAATGCCAATTGGGTTTGATCTAATGCTGGCGGAGTCACCTAGTGCAG	15200 fluorescence intensity (a.u.)
TGGATCCTGATTGGATCCTGATTGGCGTTGCGGCCGTGTCCGGAGTCACCTAGTGCAG	65000 fluorescence intensity (a.u.)
GCCTAATTAATCCATGATTAACCATAAGTGCTGCAGTAACCGGAGTCACCTAGTGCAG	33500 fluorescence intensity (a.u.)
TGCTTTGATTTTACGTCACATACACATGGTGATGCTTCAACGGAGTCACCTAGTGCAG	6250 fluorescence intensity (a.u.)
GTGGCTGTGATTGTGTGATTGTGTACCTGTTTGTAGTGAACGGAGTCACCTAGTGCAG	20500 fluorescence intensity (a.u.)
CTTAAATTGATTTATTTTGGAACGGAGAGAGTAATATGCACGGAGTCACCTAGTGCAG	53500 fluorescence intensity (a.u.)
CTAGATTGATCGAAATCCGTCAAGTTCATGAACCGTTAAGCGGAGTCACCTAGTGCAG	54400 fluorescence intensity (a.u.)
CCTAATTAATCCATGATTAGTCATAAGTGTTACAATAATCCGGAGTCACCTAGTGCAG	55500 fluorescence intensity (a.u.)
AAATCCCACTCCAATCACCACCACCTCTTCTCCAATTCCACGGAGTCACCTAGTGCAG	3840 fluorescence intensity (a.u.)
AGTATAATTATGTTTAGAATGGATTAATTGTAATGTAAAGCGGAGTCACCTAGTGCAG	38600 fluorescence intensity (a.u.)
TCCTTGATTTCTCCCCTCTCTCTGTCATTTCTCTCTTCCTCGGAGTCACCTAGTGCAG	13500 fluorescence intensity (a.u.)
CTAATTTAAATTTGTCTCTTTTCTACCCTCAACCATCATTCGGAGTCACCTAGTGCAG	27200 fluorescence intensity (a.u.)
TAATTTAATTTAATTACCTCCCTAATCACTCTCGCTCGCTCGGAGTCACCTAGTGCAG	46200 fluorescence intensity (a.u.)
ATGAATAAGCTATTAGATTGACTATAGATAAATTGGAGCTCGGAGTCACCTAGTGCAG	18200 fluorescence intensity (a.u.)
CAAGATTGGGCGAGGGAGGGAGGAGTCCAGATCCTGCCTCCGGAGTCACCTAGTGCAG	3250 fluorescence intensity (a.u.)

Sequence	binding signal
GTCTCGATATAATTATGAATTTTGAAATATATAAACCCATCGGAGTCACCTAGTGCAG	8250 fluorescence intensity (a.u.)
CCAATCACATTCACTTTTACAGTTTAGCCCCACCCTCTCCCGGAGTCACCTAGTGCAG	4980 fluorescence intensity (a.u.)
CACATTCAGTTCTAGATTAATTTATTTTGGATGAATGTATCGGAGTCACCTAGTGCAG	6060 fluorescence intensity (a.u.)
ATGAAAGGAGTTGATTTGCACCGGTTTTCAAAGATGAAAACGGAGTCACCTAGTGCAG	3470 fluorescence intensity (a.u.)
TTGCTTTAACTAGCTGCTTAATTATATGTTCTTTGTATTTCGGAGTCACCTAGTGCAG	5230 fluorescence intensity (a.u.)
TTGCTAAATTGTTGTCTTGGTTGATATTTTAGATTTCTTGCGGAGTCACCTAGTGCAG	10000 fluorescence intensity (a.u.)
TGTGATGTATTTGATTTATGATGTATTTATTTGTGTGTATCGGAGTCACCTAGTGCAG	20700 fluorescence intensity (a.u.)
TTAATTGTTTTATCCTATTAATTGGTAGAAGCGGTATTTTCGGAGTCACCTAGTGCAG	26700 fluorescence intensity (a.u.)
CGTTTCTGATTTGATTCTTCCAAATTTTGGGTTCCTGATTCGGAGTCACCTAGTGCAG	24800 fluorescence intensity (a.u.)
TTGATTGGGAGGAAGCCAAGAAGAAGTCAAGAACTGCCCACGGAGTCACCTAGTGCAG	31900 fluorescence intensity (a.u.)
TAACTAATTATTAATTGTTTTCCTATCATTTGATTCATTGCGGAGTCACCTAGTGCAG	53200 fluorescence intensity (a.u.)
ATGATTGCTTAAGAATAATTGGTGACTTGCTACGAATGTGCGGAGTCACCTAGTGCAG	51300 fluorescence intensity (a.u.)
CCAATTTAATAAAATAAATTGATACTATAAATATTACAATCGGAGTCACCTAGTGCAG	9090 fluorescence intensity (a.u.)
GTTTGTTAATTATTCACTAATCTCTAGTACTATAGTTGTACGGAGTCACCTAGTGCAG	17100 fluorescence intensity (a.u.)
TCTAATTGGCTTACTTAATATGATTCGATCCTACAACCTCCGGAGTCACCTAGTGCAG	53700 fluorescence intensity (a.u.)
CTTGATTGACGACCATCTCGTGGTTACCAATTCCATCACCCGGAGTCACCTAGTGCAG	60000 fluorescence intensity (a.u.)
TGTCCTCCTGCTCCTGATTGGATCGGTAGAAAGGTGGCGGCGGAGTCACCTAGTGCAG	11000 fluorescence intensity (a.u.)
AGCTAAATCTGTGATTGCCGTTGCATCTAGCCACGTCGTCCGGAGTCACCTAGTGCAG	14600 fluorescence intensity (a.u.)
AAATTTAAATTTGAAGTTGATTTTAAGATATTTTCAACGTCGGAGTCACCTAGTGCAG	21000 fluorescence intensity (a.u.)
CGTTTTGTTAAATTAAAATAAATTAACAAGCCCAATTGCACGGAGTCACCTAGTGCAG	22300 fluorescence intensity (a.u.)
GATGATGATGAGGAGGATGACCAGGATGGTGGAGACTGGGCGGAGTCACCTAGTGCAG	4950 fluorescence intensity (a.u.)
